Reference: the supplement of paper PMC13380429
A number with no mark means an inactive call.

System: Vero E6 infected with SARS-CoV-2
Assay: inhibition of SARS-CoV-2 cytopathic effect; higher = more antiviral protection, active = above 15
Conditions: 48 h

Structure (SMILES)	inhibition of SARS-CoV-2 cytopathic effect (1 nM)	inhibition of SARS-CoV-2 cytopathic effect (8.33 nM)	inhibition of SARS-CoV-2 cytopathic effect (100 nM)	inhibition of SARS-CoV-2 cytopathic effect (833.33 nM)	inhibition of SARS-CoV-2 cytopathic effect (10000 nM)
Nc1ccc(S(N)(=O)=O)cc1 [sulfanilamide]	-4.21%	-0.69%	4.19%	2.93%	1.32%
O=C1/C(=C/c2ccccc2)C[C@@]2(O)[C@H]3Cc4ccc(O)c5c4[C@@]2(CCN3CC2CC2)[C@H]1O5	-2.61%	0.97%	1.2%	8.78%	-26.4%
CCCCC(CC)CCC(CC(C)C)OS(=O)(=O)O (stereo not given) [sodium-tetradecyl-sulfate]	3.58%	3.18%	2.64%	1.74%	3.12%
C[C@@H](CN)CC(=O)O [3-methyl-GABA]	0.49%	0.52%	1.28%	1.08%	-0.34%
c1cc(CN2CCCNCCNCCCNCC2)ccc1CN1CCCNCCNCCCNCC1 [plerixafor]	-2.23%	-1.5%	0.88%	0.29%	1.12%
CC(O)(CS(=O)(=O)c1ccc(F)cc1)C(=O)Nc1ccc(C#N)c(C(F)(F)F)c1 (stereo not given) [bicalutamide]	-2.58%	-1.35%	0.77%	-0.42%	-0.92%
COc1cc(NS(=O)(=O)c2ccc(N)cc2)nc(OC)n1 [sulphadimethoxine]	-0.84%	-2.06%	2.74%	-1.94%	-0.74%
Oc1ccc(OCc2ccccc2)cc1 [monobenzone]	-1.3%	-1.35%	-0.07%	-0.61%	-2.93%
CC(C)c1ccc(NC(=O)c2cccs2)c(-c2nc3ccccc3[nH]c2=O)c1	-1.18%	-0.5%	0.48%	-0.61%	-1.09%
CC(C)c1nc(N(C)S(C)(=O)=O)nc(-c2ccc(F)cc2)c1/C=C/[C@@H](O)C[C@@H](O)CC(=O)O [rosuvastatin]	-0.46%	0.22%	-2.09%	-3.33%	-2.75%
CCCCN1CCCC1CNC(=O)c1cc(C#N)c2ccccc2c1OC (stereo not given) [nafadotride]	-1.44%	-0.63%	-0.23%	0.59%	0.87%
O=C(O)CCCCN(CCc1ccccc1OCc1ccc(CCc2ccccc2)cc1)Cc1ccc(C(=O)O)cc1 [cinaciguat]	1.27%	2.69%	2.55%	2.26%	-3.15%
O=C(O)c1cc(O)c2c(Cl)cc(Cl)cc2n1 [5,7-dichlorokynurenic-acid]	1.65%	-2.54%	-2.79%	0.55%	-0.44%
CCCCCCCCCCCCCCCCNc1ccc(C(=O)O)cc1 [cetaben]	2.02%	3.28%	1.52%	1.67%	-2.46%
O=C1C2CCN(CC2)C1(CO)CO	-0.42%	1.99%	3.09%	2.96%	5.06%
NCC1CC(=O)N(Cc2ccccc2)C1 (stereo not given) [nebracetam]	2.53%	1.25%	1.38%	1.16%	0.26%
CC(C)=CCC/C(C)=C/CC/C(C)=C/CSc1ccccc1C(=O)O [salirasib]	2.79%	2.19%	1.36%	6.06%	0.01%
CC[C@H]1OC(=O)C[C@@H](O)[C@H](C)[C@@H](O[C@@H]2O[C@H](C)[C@@H](O[C@H]3C[C@@](C)(O)[C@@H](O)[C@H](C)O3)[C@H](N(C)C)[C@H]2O)[C@@H](CC=O)C[C@@H](C)C(=O)/C=C/C(C)=C/[C@@H]1CO[C@@H]1O[C@H](C)[C@@H](O)[C@@H](OC)[C@H]1OC	-4.49%	-1.15%	-2.1%	-0.46%	4.02%
CO[C@@]1(NC(=O)Cc2cccs2)C(=O)N2C(C(=O)O)=C(COC(N)=O)CS[C@@H]21 [cefoxitin]	-0.07%	-1.13%	-0.89%	0.12%	1.09%
CCCCn1c(=O)c2[nH]c(C34CC5CC(CC3C5)C4)nc2n(CCCO)c1=O	1.96%	2.64%	0.93%	-1.18%	-2.7%

Structure (SMILES)	inhibition of SARS-CoV-2 cytopathic effect (1 nM)	inhibition of SARS-CoV-2 cytopathic effect (8.33 nM)	inhibition of SARS-CoV-2 cytopathic effect (100 nM)	inhibition of SARS-CoV-2 cytopathic effect (833.33 nM)	inhibition of SARS-CoV-2 cytopathic effect (10000 nM)
COc1cc(OCc2cccc(-c3ccccc3)c2C)cc(OC)c1CN1CCCC[C@H]1C(=O)O [PD1-PDL-inhibitor-1]	-2.92%	1.37%	5.72%	0.14%	0.4%
Cc1cc(Nc2ccc(NC(=O)c3ccc(Nc4ccnc5ccccc45)cc3)cc2)nc(N)n1	-1.09%	0.62%	2.48%	3.69%	20.3% (active)
N[C@@H]1CCCN(c2c(/C=C3\SC(=O)NC3=O)cccc2-c2ccccc2)C1	3.5%	-3.14%	-1.57%	-0.89%	0%
COc1cc(N2CCC(N3CCN(C)CC3)CC2)ccc1Nc1ncnc(Nc2ccccc2S(=O)(=O)C(C)C)n1	1.25%	-0.68%	1.16%	2.18%	-7.16%
CNC(=O)Nc1ccc(-c2nc(N3CC4CCC(C3)O4)c3cnn(C4CCC5(CC4)OCCO5)c3n2)cc1	-1.21%	1.24%	0.34%	-0.87%	9.1%
[I-].[K+] [potassium-iodide]	-3.24%	-3.7%	-1.59%	0.38%	-1.54%
Oc1cc2c(cc1O)C(c1ccccc1)CNCC2 (stereo not given)	3.06%	1.73%	1.53%	1.32%	0.48%
CC(=O)NCCCOc1ccc(C(=O)N2CCC(N3C(=O)CCc4ccccc43)CC2)cc1	2.92%	-2.2%	0.95%	1.64%	3.15%
C[C@@](Cc1ccc(O)c(O)c1)(NN)C(=O)O [carbidopa]	-5%	-1.47%	-3.59%	-2.28%	-0.52%
Cc1cccc(C)c1NC(=O)CN1CCN(CCCC(c2ccc(F)cc2)c2ccc(F)cc2)CC1 [lidoflazine]	-2.3%	0.7%	0.47%	-1.87%	-10.2%
OCCCNc1cc(-c2ccnc(Nc3cccc(Cl)c3)n2)ccn1	1.32%	-0.77%	1.6%	-16.6%	11.2%
Nc1nccc(-c2ccc3noc(-c4ccc(Cl)cc4)c3c2)n1 [PIM-1-Inhibitor-2]	0.72%	-0.19%	3.66%	0.83%	0.56%
Oc1ccc2ccccc2c1Cc1c(O)ccc2ccccc12	2.61%	-1.04%	2.9%	-1.96%	5.77%
Cn1nnc2c(C(N)=O)ncn2c1=O [temozolomide]	0.73%	-1.46%	-0.92%	-0.44%	-1.79%
Cc1cc(OCCN2CCOCC2)nn1-c1ccc2ccccc2c1	-2.51%	-1.6%	-2.06%	0.03%	1.91%
CNC(=O)CN(CCN(CCN(CC(=O)[O-])CC(=O)NC)CC(=O)[O-])CC(=O)[O-].[Gd+3] [gadodiamide]	-0.88%	-0.45%	-3.37%	-0.21%	1.36%
Cc1cccc(-c2n[nH]cc2-c2ccc(F)c(-c3cnn(CCO)c3)c2)n1	3.99%	1.16%	-2.29%	-0.9%	-3.66%
Cc1ccc2c(c1)c1c3n2CCNC3CCC1 (stereo not given) [pirlindole]	-1.68%	-2.42%	-1.65%	0.99%	-3.66%
O=C(c1cc2ccccc2o1)N1CCN(Cc2ccccc2)CC1 [befuraline]	-1.29%	1.94%	3.17%	0.64%	-2.11%
CCCCCCCCCCCCCC(=O)[O-].CCCCCCCCCCCCCC(=O)[O-].N[C@@H]1CCCC[C@H]1N.[Pt+2] [miriplatin]	-0.38%	-0.15%	0.5%	-1%	-1.94%
